Some test systems named below: PAK3; PAK4; PAK6; PAK7; PDGFRA; PDGFRB; PDPK1.
Holding throughout (settings): concentration: 1 μM, replicates: in singlicate; n = 1
A further experiment deals with T1, PCTK1.
T1 construct: gene CDK16

Another experiment has as its system T2, PCTK2.
T2 construct: gene CDK17

The test system of the next experiment is T3, PCTK3.
T3 construct: gene CDK18
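Note: KINOMEscan kinase panel screen.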

Regarding `Cc1nccc(-c2c(-c3ccc(F)cc3)ncn2CCCN2CCOCC2)n1.Cl` [SB-282975], the “%Inh” value with PAK3 is 0%; with PAK4, 0%; in the experiment with PAK6, 0%; in the experiment on PAK7 it was 0%; in the experiment with PCTK1, 1%; in the experiment with PCTK2 it was 3%. The “%Inh” value in the experiment with PCTK3 is recorded as 10%; with PDGFRA it was 0%; in the experiment with PDGFRB, 0%; in the experiment with PDPK1, 29%.

Regarding `NS(=O)(=O)c1cccc(N/C=C2\C(=O)Nc3ccc(S(=O)(=O)Cc4c(Cl)cccc4Cl)cc32)c1` [GSK398099], the “%Inh” value amounted to 0% in the experiment with PAK3; 0% in the experiment with PAK4; 5% in the experiment on PAK6; 4% in the experiment on PAK7; 6% in the experiment on PCTK1; 0% with PCTK2. The “%Inh” value with PCTK3 worked out at 21%; in the experiment with PDGFRA it was 0%; in the experiment on PDGFRB, 20%; in the experiment with PDPK1, 0%.

In the case of `O=C1NC(=O)C(c2ccc(Cl)cc2)=C1Nc1cccc(Cl)c1` [SB-317651], the “%Inh” value in the experiment on PAK3 worked out at 14%; in the experiment on PAK4, 18%; in the experiment on PAK6, 0%; in the experiment with PAK7 it was 0%; in the experiment with PCTK1 it was 0%; in the experiment with PCTK2 it was 15%. In addition, the “%Inh” value in the experiment on PCTK3 stood at 12%; in the experiment with PDGFRA it was 9%; in the experiment on PDGFRB it was 0%; in the experiment on PDPK1, 0%.

Take `O=C(Nc1n[nH]c2nc(-c3cccs3)c(Br)cc12)C1CC1` [SB-735297]: the “%Inh” value with PAK3 stood at 0%; in the experiment on PAK4, 0%; in the experiment on PAK6, 3%; in the experiment with PAK7 it was 0%; in the experiment with PCTK1, 28%; with PCTK2, 40%. Also, the “%Inh” value in the experiment on PCTK3 turned out to be 6%; with PDGFRA, 0%; with PDGFRB, 43%; in the experiment on PDPK1, 0%.

`COc1ccc(CSc2nnc(-c3ccc4c(c3)CCO4)o2)cc1`: the “%Inh” value worked out at 0% in the experiment on PAK3; 0% in the experiment with PAK4; 0% with PAK6; 0% in the experiment on PAK7; 0% with PCTK1; 5% in the experiment with PCTK2. Also, the “%Inh” value with PCTK3, in the experiment on PDGFRA, in the experiment on PDGFRB and in the experiment with PDPK1 was 0% throughout.

Consider `COC(=O)C(Cc1ccccc1)NC(=O)NC1CCN(c2ccnc(Nc3ccc(F)cc3)n2)C1` (centres unmarked) [GSK1379714], for which the “%Inh” value amounted to 16% in the experiment with PAK3; 0% with PAK4; 0% in the experiment on PAK6; 7% with PAK7; 5% in the experiment on PCTK1; 9% with PCTK2. In addition, the “%Inh” value with PCTK3 amounted to 0%; with PDGFRA it was 7%; in the experiment on PDGFRB, 23%; in the experiment with PDPK1, 4%.

In the case of `CCn1c(-c2c(N)noc2C)nc2cnccc21` [SB-737856], the “%Inh” value with PAK3 is 3%; in the experiment on PAK4, 0%; in the experiment on PAK6 it was 0%; in the experiment on PAK7, 0%; with PCTK1, 0%; in the experiment with PCTK2 it was 0%. For the same molecule, the “%Inh” value with PCTK3 is 44%; in the experiment with PDGFRA, 0%; in the experiment on PDGFRB it was 0%; with PDPK1, 2%.

Regarding `Cc1ccc(NC(=O)c2ccc(Cl)cc2)cc1-c1ccc(C(=O)Nc2ccncc2)cc1` [GSK1398467], the “%Inh” value amounted to 19% in the experiment on PAK3; 0% with PAK4; 0% with PAK6; 65% with PAK7; 0% in the experiment on PCTK1; 0% in the experiment on PCTK2. Also, the “%Inh” value in the experiment on PCTK3 is reported as 0%; in the experiment with PDGFRA, 66%; in the experiment on PDGFRB it was 100%; with PDPK1, 0%.

Turning to `Cl.Cl.Cl.N#Cc1ccc(CCNc2nccc(-c3cccc(CN4CCNCC4)c3)n2)cc1` [GSK2137462], the “%Inh” value is 6% in the experiment with PAK3; 0% in the experiment on PAK4; 8% in the experiment on PAK6; 12% with PAK7; 0% in the experiment with PCTK1; 0% in the experiment with PCTK2. The “%Inh” value is given as 0% in the experiment with PCTK3, 0% in the experiment on PDGFRA, 34% with PDGFRB and 8% with PDPK1.

Turning to `CNCc1ccc2nc(NC(=O)c3ccc(C(C)(C)C)cc3)cn2c1`, the “%Inh” value in the experiment on PAK3 was determined as 4%; with PAK4 it was 4%; in the experiment on PAK6, 0%; with PAK7, 0%; with PCTK1 it was 41%; in the experiment with PCTK2, 3%. Besides, the “%Inh” value amounted to 0% in the experiment with PCTK3, 73% with PDGFRA, 74% in the experiment on PDGFRB and 3% in the experiment on PDPK1.

As to `COc1ccc(-c2coc3ccc(-c4nnc(C)o4)cc23)cc1`, the “%Inh” value in the experiment with PAK3 is 0%; in the experiment with PAK4, 5%; in the experiment on PAK6, 6%; with PAK7, 5%; in the experiment with PCTK1 it was 56%; in the experiment with PCTK2, 0%. The “%Inh” value in the experiment on PCTK3 is 11%; in the experiment with PDGFRA, 0%; in the experiment with PDGFRB, 0%; in the experiment on PDPK1 it was 33%.

For `COc1ccc(Nc2nccc(-c3ccc(NC(=O)c4cc5cc(F)ccc5[nH]4)cc3)n2)cc1` [GSK1229496], the “%Inh” value in the experiment with PAK3 was 0%; in the experiment on PAK4, 0%; in the experiment with PAK6, 0%; in the experiment on PAK7 it was 5%; in the experiment with PCTK1, 0%; in the experiment with PCTK2 it was 0%. For the same molecule, the “%Inh” value in the experiment with PCTK3 worked out at 0%; in the experiment with PDGFRA, 0%; in the experiment with PDGFRB, 47%; with PDPK1 it was 0%.

For `COC(=O)c1cccc(NC(=O)NC2CCN(c3ccnc(Nc4ccc(F)cc4)n3)C2)c1` (centres unmarked) [GSK1379725], the “%Inh” value with PAK3 turned out to be 0%; in the experiment with PAK4 it was 0%; in the experiment on PAK6, 0%; with PAK7, 0%; in the experiment on PCTK1, 10%; in the experiment on PCTK2, 0%. Further, the “%Inh” value in the experiment on PCTK3 was 12%; in the experiment on PDGFRA it was 0%; in the experiment on PDGFRB, 36%; in the experiment with PDPK1 it was 0%.

As to `COC(=O)C(NC(=O)NC1CCN(c2ccnc(Nc3ccc(F)cc3)n2)C1)c1ccccc1` (centres unmarked) [GSK1379712], the “%Inh” value in the experiment on PAK3 is recorded as 0%; in the experiment on PAK4, 0%; in the experiment with PAK6, 0%; in the experiment with PAK7, 2%; with PCTK1, 0%; in the experiment with PCTK2 it was 14%. The “%Inh” value in the experiment with PCTK3 is listed as 24%; with PDGFRA, 14%; in the experiment with PDGFRB, 38%; with PDPK1, 0%.

Turning to `COc1ccc2cc(-c3nc(-c4ccccc4C(C)C)[nH]c3-c3ccncc3)ccc2c1` [SB-660566], the “%Inh” value in the experiment with PAK3 was determined as 30%; in the experiment with PAK4, 0%; in the experiment on PAK6, 0%; with PAK7, 0%; in the experiment on PCTK1, 51%; with PCTK2, 0%. For the same molecule, the “%Inh” value was determined as 2% in the experiment with PCTK3, 0% in the experiment on PDGFRA, 7% in the experiment with PDGFRB and 0% in the experiment on PDPK1.

Regarding `Cc1cnc(N)c(/C=C/c2cncc(C(=O)NCCc3ccc(Cl)cc3Cl)c2)c1.Cl` [GSK190937], the “%Inh” value with PAK3 is 0%; in the experiment on PAK4, 0%; with PAK6, 0%; in the experiment on PAK7, 7%; with PCTK1 it was 1%; in the experiment on PCTK2 it was 0%. In addition, the “%Inh” value in the experiment with PCTK3 came out at 0%; in the experiment with PDGFRA, 96.4%; in the experiment with PDGFRB it was 98.8%; in the experiment on PDPK1, 0%.

As to `COc1ccc(CSc2nnc(-c3ccc4ncsc4c3)o2)cc1C(F)(F)F`, the “%Inh” value stood at 9% in the experiment with PAK3; 0% in the experiment with PAK4; 9% in the experiment with PAK6; 1% in the experiment with PAK7; 0% in the experiment on PCTK1; 0% with PCTK2. The “%Inh” value turned out to be 0% in the experiment on PCTK3, 0% with PDGFRA, 0% in the experiment on PDGFRB and 10% with PDPK1.
